Common to all, as to assay: DAPPL (digital affinity profiling via proximity ligation, sequencing); 10 mM Tris-HCl pH 7.5, 50 mM NaCl, 1 mM DTT, 4% glycerol, room temperature, 30 min; GST-TFs on glutathione beads, 16-mer random dsDNA library, 0.1% formaldehyde crosslink after washing; high values mean tight binding
For test [1], the target named is T1, FEV (Homo sapiens, UniProt Q99581 1-238).
T1 sequence: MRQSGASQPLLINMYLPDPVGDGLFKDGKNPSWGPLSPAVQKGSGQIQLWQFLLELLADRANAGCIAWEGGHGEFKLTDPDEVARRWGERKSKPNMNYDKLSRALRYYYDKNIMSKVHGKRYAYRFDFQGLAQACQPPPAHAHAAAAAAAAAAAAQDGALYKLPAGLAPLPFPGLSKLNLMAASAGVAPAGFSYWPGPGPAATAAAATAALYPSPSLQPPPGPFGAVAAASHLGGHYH
Conditions: protein: recombinant; tags: N-terminal GST; dsDNA, one strand shown. In a few lines:
(§1)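 GST fusions of human transcription factors were expressed in yeast and captured with glutathione beads. Once given DNA barcodes and pooled alongside a tag-only sample, they were incubated for 30 min at room temperature with 200 nmole of a random double-stranded 16-mer DNA library in Tris/NaCl/DTT/glycerol buffer, then washed, crosslinked (0.1% formaldehyde), proximity-ligated, PCR-amplified and sequenced on an Illumina NextSeq500. The binding signal of each hexamer is its read frequency for a factor divided by its frequency for the tag-only sample.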

In test [2] the target is ETV5 (Homo sapiens, UniProt P41161 1-510). Conditions: protein: recombinant; tags: N-terminal GST; dsDNA, one strand shown. In a few lines: as §1
Sequence of ETV5 (P41161 whole entry): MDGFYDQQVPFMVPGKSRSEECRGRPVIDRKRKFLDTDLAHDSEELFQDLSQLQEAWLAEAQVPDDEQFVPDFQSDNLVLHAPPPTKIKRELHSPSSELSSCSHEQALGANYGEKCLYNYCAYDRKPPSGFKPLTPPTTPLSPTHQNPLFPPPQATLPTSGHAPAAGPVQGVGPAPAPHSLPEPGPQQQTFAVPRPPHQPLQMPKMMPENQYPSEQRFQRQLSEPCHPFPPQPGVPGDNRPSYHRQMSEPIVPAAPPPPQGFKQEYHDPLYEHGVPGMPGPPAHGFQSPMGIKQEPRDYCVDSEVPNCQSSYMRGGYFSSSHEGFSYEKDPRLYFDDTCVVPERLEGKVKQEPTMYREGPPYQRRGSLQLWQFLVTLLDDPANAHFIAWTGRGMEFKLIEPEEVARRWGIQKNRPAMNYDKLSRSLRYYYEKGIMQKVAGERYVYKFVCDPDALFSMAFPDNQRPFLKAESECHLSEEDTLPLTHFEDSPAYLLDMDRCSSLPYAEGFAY
The target of test [3] is HSF1 (Homo sapiens, UniProt Q00613 1-529). Conditions: protein: recombinant; tags: N-terminal GST; chain copies: 3; dsDNA, one strand shown. In a few lines:
as §1

Test [4] concerns the target T2, SPIC (Homo sapiens, UniProt Q8N5J4 1-248).
T2 sequence: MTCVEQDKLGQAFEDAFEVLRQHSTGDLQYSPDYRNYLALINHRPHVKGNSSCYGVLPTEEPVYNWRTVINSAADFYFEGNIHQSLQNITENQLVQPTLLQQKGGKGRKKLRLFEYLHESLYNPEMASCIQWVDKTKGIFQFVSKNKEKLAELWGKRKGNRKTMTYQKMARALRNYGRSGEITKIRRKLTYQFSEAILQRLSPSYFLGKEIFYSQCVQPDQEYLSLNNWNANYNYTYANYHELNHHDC
Conditions: protein: recombinant; tags: N-terminal GST; dsDNA, one strand shown. The procedure, abridged:
as §1

Test [5] deals with ELF4 (Homo sapiens, UniProt Q99607 1-663). Conditions: protein: recombinant; tags: N-terminal GST; dsDNA, one strand shown. The procedure, abridged:
as §1

Test [6] addresses T3, ELK4 (Homo sapiens, UniProt P28324-2 1-405).
T3 sequence: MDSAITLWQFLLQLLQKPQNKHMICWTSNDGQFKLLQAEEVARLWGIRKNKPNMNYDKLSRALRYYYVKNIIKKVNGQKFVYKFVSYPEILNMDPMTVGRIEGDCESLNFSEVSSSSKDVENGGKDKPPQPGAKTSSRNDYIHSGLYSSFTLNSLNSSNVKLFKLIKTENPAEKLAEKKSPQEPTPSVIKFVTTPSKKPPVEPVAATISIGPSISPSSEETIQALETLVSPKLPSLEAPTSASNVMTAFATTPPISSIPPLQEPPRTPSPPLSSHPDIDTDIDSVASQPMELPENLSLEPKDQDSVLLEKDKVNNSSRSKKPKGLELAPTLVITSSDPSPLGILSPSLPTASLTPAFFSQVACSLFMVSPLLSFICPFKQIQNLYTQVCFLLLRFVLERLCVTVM
Conditions: protein: recombinant; tags: N-terminal GST; dsDNA, one strand shown. In a few lines: as §1

For test [7], the target named is T4, ETV2 (Homo sapiens, UniProt O00321 1-342).
T4 sequence: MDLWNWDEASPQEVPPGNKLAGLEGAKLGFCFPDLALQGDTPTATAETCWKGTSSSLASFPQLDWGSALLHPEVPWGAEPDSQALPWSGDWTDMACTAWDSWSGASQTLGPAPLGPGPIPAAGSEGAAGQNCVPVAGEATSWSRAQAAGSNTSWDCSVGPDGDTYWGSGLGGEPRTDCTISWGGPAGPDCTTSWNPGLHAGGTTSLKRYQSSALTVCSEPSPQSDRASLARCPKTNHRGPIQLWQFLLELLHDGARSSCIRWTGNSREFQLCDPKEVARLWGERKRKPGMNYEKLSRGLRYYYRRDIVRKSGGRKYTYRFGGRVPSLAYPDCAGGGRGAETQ
Conditions: protein: recombinant; tags: N-terminal GST; dsDNA, one strand shown. The procedure, abridged:
as §1

Test [8] deals with T5, ELF3 (Homo sapiens, UniProt P78545 1-371).
T5 sequence: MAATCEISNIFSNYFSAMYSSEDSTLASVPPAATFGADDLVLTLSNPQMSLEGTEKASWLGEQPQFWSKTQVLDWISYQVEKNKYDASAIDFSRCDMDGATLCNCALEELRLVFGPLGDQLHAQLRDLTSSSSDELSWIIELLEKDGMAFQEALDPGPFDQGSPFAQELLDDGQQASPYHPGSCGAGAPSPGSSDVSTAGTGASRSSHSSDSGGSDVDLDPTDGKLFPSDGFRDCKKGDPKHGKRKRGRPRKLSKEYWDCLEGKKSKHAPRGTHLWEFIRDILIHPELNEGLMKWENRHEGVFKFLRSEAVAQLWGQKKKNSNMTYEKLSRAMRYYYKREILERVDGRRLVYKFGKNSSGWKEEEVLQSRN
Conditions: protein: recombinant; tags: N-terminal GST; dsDNA, one strand shown. The procedure, abridged: as §1

For test [9], the target named is CRX (Homo sapiens, UniProt O43186 1-299). To be noted: protein: recombinant; tags: N-terminal GST; dsDNA, one strand shown. In a few lines: as §1
Sequence of CRX (O43186 whole entry): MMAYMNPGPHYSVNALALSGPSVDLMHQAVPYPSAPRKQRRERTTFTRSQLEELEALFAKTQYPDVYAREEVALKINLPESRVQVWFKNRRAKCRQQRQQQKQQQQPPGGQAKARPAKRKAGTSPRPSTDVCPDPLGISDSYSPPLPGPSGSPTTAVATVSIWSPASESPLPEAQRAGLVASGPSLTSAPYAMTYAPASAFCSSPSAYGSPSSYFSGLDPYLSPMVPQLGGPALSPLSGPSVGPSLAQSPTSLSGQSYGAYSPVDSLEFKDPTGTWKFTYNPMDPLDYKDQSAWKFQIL
Test [10] addresses ETV1 (Homo sapiens, UniProt P50549 1-477). Conditions: protein: recombinant; tags: N-terminal GST; dsDNA, one strand shown. The procedure, abridged:
as §1

In test [11] the target is T6, ERF (Homo sapiens, UniProt P50548 1-548).
T6 sequence: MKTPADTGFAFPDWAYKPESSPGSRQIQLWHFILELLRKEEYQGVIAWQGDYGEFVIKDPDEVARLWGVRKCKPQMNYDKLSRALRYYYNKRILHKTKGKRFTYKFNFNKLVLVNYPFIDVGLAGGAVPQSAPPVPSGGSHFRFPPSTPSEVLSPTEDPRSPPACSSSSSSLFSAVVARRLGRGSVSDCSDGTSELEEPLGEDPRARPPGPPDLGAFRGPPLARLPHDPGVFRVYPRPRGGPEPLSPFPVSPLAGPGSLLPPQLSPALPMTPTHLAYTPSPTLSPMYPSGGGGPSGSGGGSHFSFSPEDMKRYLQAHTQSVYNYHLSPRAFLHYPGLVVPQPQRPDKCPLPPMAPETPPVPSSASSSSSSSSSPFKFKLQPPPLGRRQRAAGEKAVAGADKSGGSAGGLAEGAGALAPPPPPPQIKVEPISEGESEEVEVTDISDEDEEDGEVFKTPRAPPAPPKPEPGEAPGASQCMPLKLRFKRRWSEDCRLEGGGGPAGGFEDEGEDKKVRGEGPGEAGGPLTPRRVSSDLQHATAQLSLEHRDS
To be noted: protein: recombinant; tags: N-terminal GST; dsDNA, one strand shown. In a few lines:
as §1

The target in test [12] is T7, ETV3L (Homo sapiens, UniProt Q6ZN32 1-361).
T7 sequence: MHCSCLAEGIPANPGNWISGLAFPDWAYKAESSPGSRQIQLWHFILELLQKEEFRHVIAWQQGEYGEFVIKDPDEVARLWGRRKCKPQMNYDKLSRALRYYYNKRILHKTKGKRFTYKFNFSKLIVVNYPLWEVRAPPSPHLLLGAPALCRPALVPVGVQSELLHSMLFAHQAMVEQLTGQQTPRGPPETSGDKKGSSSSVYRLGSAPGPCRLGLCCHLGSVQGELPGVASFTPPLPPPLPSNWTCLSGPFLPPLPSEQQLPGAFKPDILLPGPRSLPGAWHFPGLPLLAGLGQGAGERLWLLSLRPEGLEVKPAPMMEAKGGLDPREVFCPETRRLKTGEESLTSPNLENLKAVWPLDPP
To be noted: protein: recombinant; tags: N-terminal GST; dsDNA, one strand shown. In a few lines: as §1

Test [13] addresses T8, ETS2 (Homo sapiens, UniProt P15036 1-469).
T8 sequence: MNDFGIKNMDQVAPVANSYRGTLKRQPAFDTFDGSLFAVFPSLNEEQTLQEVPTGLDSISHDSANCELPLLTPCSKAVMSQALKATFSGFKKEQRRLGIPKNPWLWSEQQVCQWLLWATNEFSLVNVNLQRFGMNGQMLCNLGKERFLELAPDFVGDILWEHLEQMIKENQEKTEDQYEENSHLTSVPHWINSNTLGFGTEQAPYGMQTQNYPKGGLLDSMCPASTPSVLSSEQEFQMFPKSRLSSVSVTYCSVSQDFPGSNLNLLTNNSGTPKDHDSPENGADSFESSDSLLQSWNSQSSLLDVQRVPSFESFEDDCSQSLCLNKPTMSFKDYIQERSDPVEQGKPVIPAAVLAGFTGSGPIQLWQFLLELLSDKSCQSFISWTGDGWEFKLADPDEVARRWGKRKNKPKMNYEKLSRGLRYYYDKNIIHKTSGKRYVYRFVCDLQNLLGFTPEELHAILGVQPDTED
To be noted: protein: recombinant; tags: N-terminal GST; dsDNA, one strand shown. The procedure, abridged: as §1

Test [14] addresses T9, SPDEF (Homo sapiens, UniProt O95238 1-335).
T9 sequence: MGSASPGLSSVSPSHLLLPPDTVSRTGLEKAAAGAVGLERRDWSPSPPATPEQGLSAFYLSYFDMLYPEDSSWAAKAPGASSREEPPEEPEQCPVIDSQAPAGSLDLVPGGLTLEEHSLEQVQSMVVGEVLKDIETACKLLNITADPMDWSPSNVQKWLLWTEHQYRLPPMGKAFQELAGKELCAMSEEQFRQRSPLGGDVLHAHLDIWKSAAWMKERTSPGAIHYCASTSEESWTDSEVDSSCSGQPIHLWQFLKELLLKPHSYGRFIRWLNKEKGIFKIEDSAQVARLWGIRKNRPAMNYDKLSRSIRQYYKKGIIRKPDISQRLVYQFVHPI
Conditions: protein: recombinant; tags: N-terminal GST; dsDNA, one strand shown. The procedure, abridged:
as §1

In test [15] the target is T10, ETV7 (Homo sapiens, UniProt Q9Y603 1-341).
T10 sequence: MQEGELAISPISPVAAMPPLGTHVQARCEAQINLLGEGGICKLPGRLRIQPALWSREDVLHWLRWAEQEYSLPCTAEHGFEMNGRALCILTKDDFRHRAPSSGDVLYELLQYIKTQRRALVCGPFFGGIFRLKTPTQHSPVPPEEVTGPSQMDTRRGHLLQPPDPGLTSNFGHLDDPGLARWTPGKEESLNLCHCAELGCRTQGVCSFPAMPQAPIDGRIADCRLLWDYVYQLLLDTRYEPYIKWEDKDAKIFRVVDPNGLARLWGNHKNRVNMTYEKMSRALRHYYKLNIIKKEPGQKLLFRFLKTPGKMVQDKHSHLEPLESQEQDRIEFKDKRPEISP
To be noted: protein: recombinant; tags: N-terminal GST; dsDNA, one strand shown. In a few lines:
as §1

The target in test [16] is T11, ELF5 (Homo sapiens, UniProt Q9UKW6-2 1-255).
T11 sequence: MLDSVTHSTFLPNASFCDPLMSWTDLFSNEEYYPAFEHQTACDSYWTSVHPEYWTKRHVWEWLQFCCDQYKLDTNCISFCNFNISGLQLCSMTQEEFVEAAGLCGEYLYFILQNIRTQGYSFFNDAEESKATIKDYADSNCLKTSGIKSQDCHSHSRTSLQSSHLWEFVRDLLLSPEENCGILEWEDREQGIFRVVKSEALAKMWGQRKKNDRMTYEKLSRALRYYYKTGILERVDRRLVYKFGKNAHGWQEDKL
To be noted: protein: recombinant; tags: N-terminal GST; dsDNA, one strand shown. The procedure, abridged:
as §1

Test [17] concerns the target T12, ETV3 (Homo sapiens, UniProt P41162-2 1-143).
T12 sequence: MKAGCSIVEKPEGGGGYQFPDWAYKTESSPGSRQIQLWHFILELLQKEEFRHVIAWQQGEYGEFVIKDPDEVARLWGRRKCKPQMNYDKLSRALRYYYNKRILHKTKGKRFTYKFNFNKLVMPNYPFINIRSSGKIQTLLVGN
To be noted: protein: recombinant; tags: N-terminal GST; dsDNA, one strand shown. The procedure, abridged: as §1

Test [18] addresses ETV6 (Homo sapiens, UniProt P41212 1-452). To be noted: protein: recombinant; tags: N-terminal GST; dsDNA, one strand shown. In a few lines: as §1

Sequence of HSF1 (Q00613 whole entry): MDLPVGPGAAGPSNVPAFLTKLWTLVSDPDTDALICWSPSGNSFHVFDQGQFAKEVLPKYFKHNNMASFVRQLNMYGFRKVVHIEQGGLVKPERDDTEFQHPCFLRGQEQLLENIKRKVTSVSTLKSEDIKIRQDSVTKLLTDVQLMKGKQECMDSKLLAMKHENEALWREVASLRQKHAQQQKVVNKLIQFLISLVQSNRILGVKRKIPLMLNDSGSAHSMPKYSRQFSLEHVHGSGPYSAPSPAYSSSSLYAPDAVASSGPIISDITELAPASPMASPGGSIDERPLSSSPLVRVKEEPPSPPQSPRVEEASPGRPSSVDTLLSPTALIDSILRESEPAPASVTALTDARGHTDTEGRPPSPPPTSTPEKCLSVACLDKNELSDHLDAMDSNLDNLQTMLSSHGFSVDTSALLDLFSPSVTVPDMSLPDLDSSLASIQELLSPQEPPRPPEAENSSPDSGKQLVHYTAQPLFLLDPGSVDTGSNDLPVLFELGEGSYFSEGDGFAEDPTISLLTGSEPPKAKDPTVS
Sequence of ELF4 (Q99607 whole entry): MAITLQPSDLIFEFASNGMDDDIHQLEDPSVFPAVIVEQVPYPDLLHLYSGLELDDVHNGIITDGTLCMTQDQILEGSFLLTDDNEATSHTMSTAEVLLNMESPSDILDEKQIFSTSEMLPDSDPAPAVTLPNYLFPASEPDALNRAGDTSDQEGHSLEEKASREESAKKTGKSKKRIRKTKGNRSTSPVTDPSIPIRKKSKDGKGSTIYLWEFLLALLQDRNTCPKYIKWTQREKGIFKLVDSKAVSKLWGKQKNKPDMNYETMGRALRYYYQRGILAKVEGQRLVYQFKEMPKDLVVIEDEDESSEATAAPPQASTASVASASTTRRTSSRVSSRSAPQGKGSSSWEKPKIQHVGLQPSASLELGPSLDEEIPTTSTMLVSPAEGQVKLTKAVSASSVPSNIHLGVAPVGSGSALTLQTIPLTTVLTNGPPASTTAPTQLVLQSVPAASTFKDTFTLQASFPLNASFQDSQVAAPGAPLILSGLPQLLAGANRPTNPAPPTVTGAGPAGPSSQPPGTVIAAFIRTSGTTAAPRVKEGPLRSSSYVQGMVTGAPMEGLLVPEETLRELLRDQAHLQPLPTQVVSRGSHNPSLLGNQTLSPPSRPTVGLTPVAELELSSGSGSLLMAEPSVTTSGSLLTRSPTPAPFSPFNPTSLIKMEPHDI
Sequence of ETV1 (P50549 whole entry): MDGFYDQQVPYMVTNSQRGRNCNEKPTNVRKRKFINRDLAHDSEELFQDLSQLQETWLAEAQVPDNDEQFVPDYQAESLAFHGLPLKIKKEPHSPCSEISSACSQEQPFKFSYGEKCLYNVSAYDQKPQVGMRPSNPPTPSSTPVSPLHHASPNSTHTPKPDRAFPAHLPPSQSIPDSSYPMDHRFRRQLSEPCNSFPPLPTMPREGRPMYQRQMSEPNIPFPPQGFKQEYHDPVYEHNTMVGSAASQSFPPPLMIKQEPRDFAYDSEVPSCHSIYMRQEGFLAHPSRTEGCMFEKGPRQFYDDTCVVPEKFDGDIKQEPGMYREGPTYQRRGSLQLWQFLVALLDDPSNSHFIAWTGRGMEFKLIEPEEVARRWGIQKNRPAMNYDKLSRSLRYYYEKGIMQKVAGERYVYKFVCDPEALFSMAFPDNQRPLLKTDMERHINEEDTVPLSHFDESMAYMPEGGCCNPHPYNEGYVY
Sequence of ETV6 (P41212 whole entry): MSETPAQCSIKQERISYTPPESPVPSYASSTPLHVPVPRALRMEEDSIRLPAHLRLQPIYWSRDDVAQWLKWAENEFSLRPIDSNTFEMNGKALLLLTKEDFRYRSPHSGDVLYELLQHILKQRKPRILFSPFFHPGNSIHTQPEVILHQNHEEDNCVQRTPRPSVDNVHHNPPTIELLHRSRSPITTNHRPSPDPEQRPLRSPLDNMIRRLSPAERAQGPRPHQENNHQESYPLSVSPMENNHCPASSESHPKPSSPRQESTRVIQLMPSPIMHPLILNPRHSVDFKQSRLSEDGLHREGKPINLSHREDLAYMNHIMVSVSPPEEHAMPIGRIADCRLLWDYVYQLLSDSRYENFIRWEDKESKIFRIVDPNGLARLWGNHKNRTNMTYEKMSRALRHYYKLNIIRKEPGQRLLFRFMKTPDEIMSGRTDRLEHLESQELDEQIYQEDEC

As to TCCGCA, the binding signal in test [1] is 1.91 fold enrichment (6-mer frequency, TF over GST control); in test [2] it was 2.24 fold enrichment (6-mer frequency, TF over GST control); in test [3], 1.21 fold enrichment (6-mer frequency, TF over GST control); in test [4] it was 2.46 fold enrichment (6-mer frequency, TF over GST control); in [5], 1.98 fold enrichment (6-mer frequency, TF over GST control); in test [6], 1.76 fold enrichment (6-mer frequency, TF over GST control). Further, the binding signal in test [7] is 1.98 fold enrichment (6-mer frequency, TF over GST control); in test [8], 2.22 fold enrichment (6-mer frequency, TF over GST control); in test [9], 1.35 fold enrichment (6-mer frequency, TF over GST control); in test [10] it was 2.15 fold enrichment (6-mer frequency, TF over GST control); in [11], 1.95 fold enrichment (6-mer frequency, TF over GST control); in [12], 2.08 fold enrichment (6-mer frequency, TF over GST control). Also, the binding signal in [13] is 2.26 fold enrichment (6-mer frequency, TF over GST control); in test [14], 2.24 fold enrichment (6-mer frequency, TF over GST control); in test [15], 1.98 fold enrichment (6-mer frequency, TF over GST control); in [16], 2.61 fold enrichment (6-mer frequency, TF over GST control); in test [17], 2.27 fold enrichment (6-mer frequency, TF over GST control); in test [18], 2.18 fold enrichment (6-mer frequency, TF over GST control).

The values are drawn from publication PMC7862700, “An all-to-all approach to the identification of sequence-specific readers for epigenetic DNA modifications on cytosine”.
